Rtt109 Vps75: C. albicans Rtt109 histone acetyltransferase inhibition. Q5AAJ8. purified Rtt109/Vps75, ThioGlo CoA-SH fluorescence, 4 h. inhibition, % at 34.9 µM. actives 0.16% (n = 330,000);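 active = inhibition of at least 50% in every replicate; inconclusive = best replicate reaches 50% inhibition but some replicates fall short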
Target sequence (Q5AAJ8 whole entry, looked up): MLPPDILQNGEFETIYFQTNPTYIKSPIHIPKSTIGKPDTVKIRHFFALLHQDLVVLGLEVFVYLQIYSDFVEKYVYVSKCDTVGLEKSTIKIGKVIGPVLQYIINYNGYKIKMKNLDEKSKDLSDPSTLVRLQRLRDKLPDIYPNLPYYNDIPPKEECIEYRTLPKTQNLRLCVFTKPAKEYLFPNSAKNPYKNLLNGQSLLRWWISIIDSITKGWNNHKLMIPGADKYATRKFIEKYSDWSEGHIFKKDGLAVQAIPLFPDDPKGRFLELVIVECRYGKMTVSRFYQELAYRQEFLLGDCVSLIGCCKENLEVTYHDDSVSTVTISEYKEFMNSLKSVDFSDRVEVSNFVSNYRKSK
Glyco luc inh: blocks N-linked glycosylation in D54 reporter cells | AID 588692 | reporter increase, % at 12.5 µM | D54 ERlucT glycosylation luciferase reporter, 24 h; percent of 100 nM tunicamycin response | actives 0.23% (n = 360,000);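 active = mean luciferase reporter signal, scaled so untreated is 0 and the glycosylation-blocking control 100, at or above a set limit in every replicate; inconclusive = mean reaches the limit but not every replicate does; inactive = mean below the limit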;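 note: luciferase carries N-glycosylation sites so blocking glycosylation raises the light; 0% = median of neutral control wells and 100% = median of 100 nM tunicamycin wells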
DENV2 CPE rescue: inhibitors of DENV2 cytopathic effect; DENV2-infected cells, cytopathic effect rescue, plate reader; actives 1.7% (n = 350,000); AID 651640; CPE inhibition, % at 9.99 µM; in the data active = CPE inhibition above about 20%, passing the limit was not always enough; inconclusive = no clear call, values can overlap the other calls; tested in BHK-21 cells;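 note: 0% = median of neutral control wells and 100% = median of positive control wells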
PglD inh: PglD (C. jejuni) enzyme inhibition. purified PglD enzyme, DTNB colorimetric CoA detection. actives 0.098% (n = 360,000). inhibition, % at 12.5 µM; in the data active = inhibition above about 16%, passing the limit was not always enough; inconclusive = no clear call, values can overlap the other calls
The depositor's hits bear a star; ! = not active in a repeat. The full list was thinned out, with hits kept by preference.

CCOc1ccc(CCNC(=O)C2CC(=O)N(CCc3ccccc3)C2)cc1OCC (stereo not drawn) was read as Rtt109 Vps75 1, Glyco luc inh -1, DENV2 CPE rescue -1 and PglD inh 3.
O=C(NCCN1CCC(n2c(=O)[nH]c3ccccc32)CC1)c1cccnc1 was read as DENV2 CPE rescue 3.
Screening O=C(NCc1cccc(F)c1)[C@@H]1[C@@H](CO)[C@@H]2Cn3c(cccc3=O)[C@H]1N2C(=O)c1cnccn1 returned DENV2 CPE rescue 82* and PglD inh -3.
C[C@@H]1CN([C@@H](C)CO)C(=O)Cc2cc(NC(=O)C3CC3)ccc2O[C@H]1CN(C)S(=O)(=O)c1ccccc1 was read as DENV2 CPE rescue 34* and PglD inh -5.
Screening COc1ccc(NC(=O)N(C)C[C@@H]2Oc3ncc(C#C[C@@H](C)O)cc3C(=O)N([C@H](C)CO)C[C@@H]2C)cc1 returned DENV2 CPE rescue -3 and PglD inh -3.
`COc1ccc(NC(=O)Nc2ccc3c(c2)C(=O)N([C@@H](C)CO)C[C@@H](C)[C@@H](CN(C)Cc2ccccc2)OCCCC[C@H](C)O3)cc1` gave DENV2 CPE rescue 42* and PglD inh -7.
Screening COC(=O)[C@@]1(CCS(=O)(=O)c2ccccc2)N=C(c2ccc(OCCCO)cc2)O[C@H]1c1ccccc1 returned DENV2 CPE rescue 27* and PglD inh -1.
`C[C@H](CO)N1C[C@H](C)[C@@H](CN(C)S(=O)(=O)c2cccs2)OCCCC[C@H](C)Oc2ccc(N(C)C)cc2C1=O` gave DENV2 CPE rescue -6 and PglD inh 1.
O=C(Nc1cccc(F)c1)N1C[C@@H]2[C@H](c3ccccc31)[C@@H](CO)N2C(=O)c1cccnc1 was read as DENV2 CPE rescue -2 and PglD inh -2.
For O=C(C[C@H]1CC[C@@H]2[C@H](COC[C@H](O)CN2C(=O)c2ccccc2)O1)Nc1ccc(-c2ccccc2)cc1 the results were DENV2 CPE rescue 55* and PglD inh -2.
Screening C[C@@H]1CCCCO[C@@H](CN(C)C(=O)CCC(F)(F)F)[C@@H](C)CN([C@@H](C)CO)C(=O)c2cc(NC(=O)c3ccccc3)ccc2O1 returned DENV2 CPE rescue 157* and PglD inh -3.
Screening CN1C[C@@H](O)COC[C@@H]2O[C@H](CC(=O)N3CCN(c4ccccc4)CC3)CC[C@H]21 returned DENV2 CPE rescue 2 and PglD inh 2.
Cc1c(C(=O)Nc2cccc(F)c2)cnn1-c1ccccc1 was read as Rtt109 Vps75 -6, Glyco luc inh -7, DENV2 CPE rescue 50* and PglD inh -5.
For Cc1sc2cc3c(c(C(=O)c4ccccc4)[n+]2c1C)-c1cccc2cccc-3c12 the results were DENV2 CPE rescue 36*.
For COc1ccc(CNC(=O)c2cccc3c(-c4cccc(C(N)=O)c4)coc23)cc1OC the results were Glyco luc inh 60*, DENV2 CPE rescue -9 and PglD inh 5.
C[C@@H]1CN([C@@H](C)CO)C(=O)c2cc(NC(=O)Nc3ccc4c(c3)OCO4)ccc2O[C@@H]1CN(C)Cc1ccc2c(c1)OCO2 was read as DENV2 CPE rescue 42* and PglD inh 4.
Screening COc1cccc(CNC(=O)C[C@H]2CC[C@@H](NC(=O)C3CC3)[C@H](CO)O2)c1 returned DENV2 CPE rescue -5 and PglD inh -1.
For CS(=O)(=O)N1CC2(C1)[C@@H](c1ccccc1)[C@@H](CO)N2Cc1ccccc1 the results were DENV2 CPE rescue 28*.
For COc1ccc2c(c1OC)C(=O)OC2C1c2c(cc3c(c2OC)OCO3)CCN1C (stereo not drawn) the results were Rtt109 Vps75 8, Glyco luc inh 1, DENV2 CPE rescue 8 and PglD inh -2.
Screening CC(=O)Nc1ccc(-c2ccnc3c2CC(C)(C(=O)NCCC(F)(F)F)O3)cc1 (stereo not drawn) returned Glyco luc inh 3, DENV2 CPE rescue 1 and PglD inh 12.
For O=C(O)c1ccc(CN2C(=O)c3cccc4c([N+](=O)[O-])ccc(c34)C2=O)cc1 the results were Rtt109 Vps75 -2, Glyco luc inh 31* and PglD inh -4.
`O=C(C[C@@H]1CC[C@H]2[C@@H](COC[C@H](O)CN2C(=O)c2ccncc2)O1)NC1Cc2ccccc2C1` gave DENV2 CPE rescue 30* and PglD inh -2.
`Cc1cccc(-c2ccc([C@@H]3[C@H]4CN(S(=O)(=O)c5cccc(C)c5)CCCCN4[C@H]3CO)cc2)c1` gave DENV2 CPE rescue -2 and PglD inh 2.
Screening COc1ccc(C#Cc2ccc([C@@H]3[C@@H](CO)N4C(=O)CN(C(=O)NC(C)C)C[C@@H]34)cc2)cc1 returned DENV2 CPE rescue -3.
For CC(=O)N[C@H]1CC[C@H](CCNC(=O)C2CCCC2)O[C@H]1CO the results were DENV2 CPE rescue -2 and PglD inh 1.
`C/C=C/c1ccc([C@H]2[C@@H](CO)N3C(=O)CN(C(=O)Nc4cccc(OC)c4)C[C@@H]23)cc1` gave DENV2 CPE rescue -9.
Screening Cc1ccc(S(=O)(=O)Nc2ccc3c(c2)C(=O)N([C@H](C)CO)C[C@H](C)[C@H](CN(C)S(=O)(=O)c2c(C)noc2C)OCCCC[C@H](C)O3)cc1 returned DENV2 CPE rescue 31* and PglD inh 34.
For C[C@@H]1CCCCO[C@H](CN(C)S(=O)(=O)c2ccc(F)cc2)[C@H](C)CN([C@@H](C)CO)C(=O)c2cc(NC(=O)Nc3ccc4c(c3)OCO4)ccc2O1 the results were DENV2 CPE rescue -5 and PglD inh -4.
Screening CN1CCc2c1nc1ccccc1c2N (tested in a mixture with another compound) returned Rtt109 Vps75 -10, Glyco luc inh 13, DENV2 CPE rescue 1 and PglD inh -1.
O=C(C[C@@H]1CC[C@H](NC(=O)c2ccc3c(c2)OCO3)[C@@H](CO)O1)NCc1ccc(Cl)cc1 was read as DENV2 CPE rescue 4 and PglD inh -3.
O=C(Nc1cccc(F)c1)N1[C@@H]2CNC[C@H]1C2c1ccc(-c2cccc(F)c2)cc1 (stereo partly drawn) was read as DENV2 CPE rescue 0.
O=C(COc1cccnc1[N+](=O)[O-])Nc1cccc(Br)c1 was read as Rtt109 Vps75 -9, Glyco luc inh 5, DENV2 CPE rescue 6 and PglD inh 7.
`O=C(Nc1ccc(F)cc1)N[C@@H]1CC[C@@H](CCn2cc(-c3ccc(F)cc3)nn2)O[C@H]1CO` gave DENV2 CPE rescue 22* and PglD inh -1.
For CCNC(=O)C(=O)c1c(-c2ccccc2)[nH]c2ccccc12 the results were Rtt109 Vps75 -13, Glyco luc inh 3 and DENV2 CPE rescue 3.
COCC(=O)Nc1ccc2c(c1)OC[C@H](C)N(C(=O)Cc1cccnc1)C[C@@H](C)[C@H](OC)CN(C)C2=O was read as DENV2 CPE rescue 26*.
Screening C[C@H]1CN([C@@H](C)CO)C(=O)c2cc(C#CC3CCCCC3)cnc2O[C@H]1CN(C)S(=O)(=O)c1ccc(F)cc1 returned DENV2 CPE rescue 72*! and PglD inh -4.
Screening Cc1noc(C)c1S(=O)(=O)Nc1cccc2c1O[C@H](CN(C)S(=O)(=O)c1cn(C)cn1)[C@H](C)CN([C@H](C)CO)C2=O returned DENV2 CPE rescue 5 and PglD inh -2.
`COc1cc2c(cc1OC)C(c1cc3cc(C)ccc3[nH]c1=O)N(C(=O)c1ccco1)CC2` (stereo not drawn) gave Rtt109 Vps75 8, Glyco luc inh 2, DENV2 CPE rescue -3 and PglD inh -2.

Screens from PubChem BioAssay.
